Among all 360,000 compounds or so, about 4,500 (1.2%) were called active. Rule as the data show it: active = inhibition above about 30%; inactive = the rest. Many of the other results were omitted from the sample, so actives are more common in it than they were.
assay: inhibition of GDH and TPI enzymes – biochemical, absorbance, full deck, artefact control for M. tuberculosis FBA inhibitor project, primary screen (AID 588335); conditions: GDH-TPI coupled enzyme counterscreen, NADH absorbance; at 4.8 µM; hits give high values;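 also: 0% = DMSO wells and 100% = wells lacking the enzyme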

SMILES	inhibition
COc1ccc(CN2C(=O)C(C)S/C2=N/N=C/c2ccco2)cc1 (stereo unspecified)	28.3% (inactive)
NC(N)=NCCCc1cn(CC(=O)N2CCNCC2)nn1	1.79% (inactive)
O=c1c2sccc2nc(SCc2cc(=O)n3ccccc3n2)n1-c1ccc(Br)cc1	32.1% (active)
CN(Cc1c(F)cccc1Cl)C(=O)COC(=O)Cn1cnc2ccccc2c1=O	7.14% (inactive)
COc1ccc(SC[C@H](Cc2ccccc2)N2CCN(CCc3ccccc3)CCC2=O)cc1	3.36% (inactive)
COc1ccc(S(=O)(=O)N2CCCCCC2)cc1NC(=O)Cc1ccc(OC)c(OC)c1	-2.16% (inactive)
Cc1ccc(C(=O)NNc2ncnc3ccccc23)cc1	43.8% (active)
C/C(=C\C(=O)c1ccccc1)Nc1cccc(O)c1	8.48% (inactive)
CC(C)NS(=O)(=O)c1ccc(NC(=O)c2cccnc2)cc1	-0.48% (inactive)
CC(Sc1cccc[n+]1[O-])C(=O)Nc1cccc(S(=O)(=O)N2CCOCC2)c1 (stereo unspecified)	0% (inactive)
Cn1c(=O)c2c(-c3cccc(Br)c3)c(C#N)c(N)nc2n(C)c1=O	32.1% (active)
c1ccc(-c2csc(N3CCc4ccccc4C3)n2)cc1	2.71% (inactive)
O=C(CNc1cccc(S(=O)(=O)N2CCCCC2)c1)Nc1ccccc1F	5.6% (inactive)
O=C(N/C(=C\c1ccc(O)cc1)C(=O)N1CCCCC1)c1ccccc1	9.79% (inactive)
COc1cc(C(=O)N/C(=C\c2cn(C)c3ccccc23)C(=O)N2CCOCC2)cc(OC)c1OC	33.6% (active)
Cc1noc(C)c1CSc1nc2cc(S(=O)(=O)N3CCOCC3)ccc2o1	0% (inactive)
CCn1c(SCC(=O)Nc2ccc(Br)cc2)nc2sc3c(c2c1=O)CCN(C)C3	6.95% (inactive)
O=C(Cn1cc2c(n1)CCCCC2)NCCN1CCOCC1	-6.93% (inactive)
COC(=O)c1ccc(Nc2ncnc3sccc23)cc1	8.09% (inactive)
CCCCC(=O)Nc1nc(C)c(-c2csc(Nc3ccc(Cl)cc3)n2)s1	11.2% (inactive)
O=C1N=C(N2CCOCC2)CS1	-6.56% (inactive)
CC(C)Cc1nc(Cl)c(C#N)c2c1CCC2	-7.66% (inactive)

SMILES	inhibition
CC(C)c1cc(C(=O)N/N=C/C(Br)=C/c2ccccc2)n[nH]1	36.9% (active)
Cc1ccc(C(=O)N/C(=C/c2cccnc2)C(=O)O)cc1	1.45% (inactive)
CCOc1cc(C2/C(=C(/O)c3ccc(S(=O)(=O)N4CCCCC4)cc3)C(=O)C(=O)N2CCOC)ccc1O (stereo unspecified)	0.74% (inactive)
Cc1ccc(S(=O)(=O)N2CCCC2CO)cc1 (stereo unspecified)	-4.78% (inactive)
Nc1nc(NCCCN2CCOCC2)nc(Nc2ccccc2)c1[N+](=O)[O-]	28.5% (inactive)
Cn1c(=O)n(C)c2cc(/C=N/NC(=O)c3cccc(Br)c3)ccc21	31.9% (active)
C[C@@H]1CN([C@H](C)CO)C(=O)c2cc(Br)cnc2O[C@@H]1CN(C)Cc1cncnc1	13.4% (inactive)
CCc1ccc(C(=O)C(C)OC(=O)CN2C(=O)NC3(CCCC3)C2=O)cc1 (stereo unspecified)	6.99% (inactive)
COc1ccc2c3c(c(=O)oc2c1OCC(=O)C(C)(C)C)CCCC3	-0.64% (inactive)
CC(C)(C)C(=O)c1cnc(Nc2ccccc2)s1	35.6% (active)
C/C(=C\C(=O)c1cccnc1)Nc1ccc(C)c(C)c1	31.1% (active)
O=C(Cc1ccccc1)Nc1ccc(NC(=O)c2cccnc2)cc1	-3.47% (inactive)
CCC(=O)c1ccc(OC(=O)/C=C/c2cc(OC)c(OC)c(OC)c2)cc1	14.9% (inactive)
C/C(=N\NC(=O)c1cccnc1)c1ccc(-n2ccnc2)cc1	12.6% (inactive)
O=C(NCc1nnc(SCC(=O)N2CCCc3ccccc32)o1)c1ccccc1F	11.2% (inactive)
Cc1cccc(C)c1NC(=O)CNC(=O)c1ccc2c(c1)OCCO2	-1.08% (inactive)
COc1cccc(N2CC(C(=O)NCc3n[nH]c(=O)c4ccccc34)CC2=O)c1 (stereo unspecified)	3.52% (inactive)
COC(=O)N/N=C/c1c[n+]([O-])c2ccccc2[n+]1[O-]	32.6% (active)
Cc1ccc2c(O)c(Cc3ccccc3)c(=O)[nH]c2n1	12.7% (inactive)
CN(C(=O)c1cccc(NC(=O)Cc2ccc([N+](=O)[O-])cc2)c1)C1CCC1	6.17% (inactive)
CCN(CC)CCCNC(=S)N(CCO)Cc1cc2cc3c(cc2[nH]c1=O)OCO3	10.3% (inactive)
COc1ccc(/C=C2\SC(=N)N(c3ccc(F)cc3)C2=O)cc1	4.31% (inactive)

SMILES	inhibition
O=C1NC(c2ccccc2)Cc2ccncc21 (stereo unspecified)	13.4% (inactive)
C=CCN1C(=O)C(Cc2cccc(Cl)c2)S/C1=N/N=C/c1ccco1 (stereo unspecified)	17.9% (inactive)
Clc1cc(-c2ccc(/C=N/n3cnnc3)o2)ccc1Br	18.6% (inactive)
N#CC1=C(N)N(c2ccc(F)cc2)C(=O)C1	4.15% (inactive)
COc1cccc(CNC(=O)COc2cc(O)c3c(c2)OC(C)(C)CC3=O)c1	0% (inactive)
COC(=O)c1ccc(COc2ccc(/C=C/C(=O)c3ccc(OC)c(CSCC(=O)O)c3)cc2OC)cc1	7.37% (inactive)
Cc1cc(C)c2c(-c3ccc(F)cc3)c(C#N)c(=O)n(C)c2n1	12.6% (inactive)
CCOC(=O)N1CCN(C(=O)Cn2cnc3ccccc3c2=O)CC1	2.24% (inactive)
CN1CCN(c2ncc3c(n2)CC(c2ccccc2F)CC3=O)CC1 (stereo unspecified)	4.15% (inactive)
COc1ccc(Cl)cc1C=CC=NNC(=O)c1ccncc1	50% (active)
CCCCOc1ccc(N(CC(=O)NCC2CCCO2)C(=O)CCC(=O)Nc2cc(C)ccn2)cc1 (stereo unspecified)	12.4% (inactive)
CC(=CCOc1ccc2ccc(=O)oc2c1)C1=CC(=O)C(C)(C)O1	32.7% (active)
COc1ccc(C2=NS(=O)(=O)N(C)C(C(=O)N(C)Cc3ccccc3)=C2)cc1	34% (active)
COc1ccccc1CN1CCN(C(=O)Cc2ccccc2)CC1	6.8% (inactive)
CCOC(=O)c1cccnc1NC(=O)c1ccncc1	-7.37% (inactive)
Cc1ccc(C)c(N2CCN(C(=O)CCc3nc(-c4cccc(C(F)(F)F)c4)no3)CC2)c1	0% (inactive)
CCCCC(=O)N(C)c1c(CC)nc2c(OCc3ccc(S(C)(=O)=O)cc3)cccn12	8.04% (inactive)
CSc1ccc(/C=N/NC(=O)c2cccc(Cl)c2)cc1	31.8% (active)
CCN(CC)C(=O)C(C)N1c2cccc3cccc(c23)S1(=O)=O (stereo unspecified)	9.73% (inactive)
CCOC(=O)/C=c1\s/c(=C\c2ccccc2OC)c(=O)n1CC(=O)N1CCOCC1	33.3% (active)
NS(=O)(=O)c1ccc(CNC(=O)c2ccc(Cl)cc2[N+](=O)[O-])cc1	-1.13% (inactive)
COc1ccc(N2CCN(C(=O)CNS(=O)(=O)c3ccc(C)c(C)c3)CC2)cc1	10.1% (inactive)

From PubChem BioAssay AID588335 (The Scripps Research Institute Molecular Screening Center, 2011)
